# Assay outcomes as filed in PubChem.
# Most compounds without a hit are left out; they make up all but 7.7% or so of the library.
# RE007 growth inh: qHTS Assay for Inhibitors of the HIV-1 protein Vpr; S. pombe RE007 Vpr strain, BacTiter-Glo ATP luminescence, 24 h; AID 651644, 2012; actives 0.21% (n = 360,000); Potency, µM (top dose mostly 92.2 µM), for the others: at the highest dose activity change, negative = less growth, hits mostly inhibitors; active means well fitted falling curve with a large enough effect; inconclusive means small, poorly fitted or top-dose-only effect; inactive means no such curve, though single readings can be large or run the other way; further: potency means the concentration at half of the fitted maximal effect; nearly all actives have a fitted effect of over 50% in size
#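 Fission yeast RE007 carrying one integrated HIV-1 vpr copy, seeded at OD 0.01 in PMG+AL medium with 23 nL pinned compound. Grown 24 h at 30 degrees; viability read by BacTiter-Glo luminescence after 5 min.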
# FMDV inh: High Throughput Screening for Foot and Mouth Disease Virus Antivirals. actives 1.2% (n = 410,000). FMDV antiviral cell-based qHTS. Potency, µM (titrated, usually from 57.9 µM), for the others: top-dose activity change, negative = inhibition, hits mostly inhibitors. AID 1159524, 2015; calls by dose curve; tested in HEK293T cells; further: read-out not given here; potency means the concentration at half of the fitted maximal effect; nearly all actives have a fitted effect of over 45% in size
# Sm TGR inh: qHTS Assay for the Inhibitors of Schistosoma Mansoni Peroxiredoxins; Potency, µM (series often up to 114 µM), for inactives: at the top dose activity change, negative = inhibition, hits mostly inhibitors; actives 3% (n = 360,000); AID 485364, 2010; purified TGR, DTNB reduction, TNB absorbance 405 nm; further: potency means the concentration at half of the fitted maximal effect; nearly all actives have a fitted effect of over 60% in size
#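 TGR 20 nM + NADPH 100 uM (dispensed conc.), cpd preinc 15 min RT; start with NADPH (500 uM addition) then DTNB (15 mM addition). Kinetic TNB absorbance, 405 nm filter. Four-parameter Hill fit across titration.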
# HCMV inh: qHTS Assay for inhibitors of the human cytomegalovirus (HCMV) | HFF cells, HCMV-luciferase reporter, 72 h; hits give low values | activity change, negative = inhibition, % at 57.5 µM | actives 4.5% (n = 410,000) | AID 1259415, 2018; in the data active means activity change below about -60%; inconclusive means no clear call, values can overlap the other calls; inactive means above about -39%
#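 After 16 h attachment at 37C, HFF cells received test compound and HCMV-luciferase (1 PFU/cell); reporter luminescence read 72 h later, data normalized against buffer-only and known inhibitor Salinomycin.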
# Tb PYK inh: qHTS of Trypanosoma Brucei Inhibitors; Potency, µM (highest dose often 76.8 µM), for inactives: top-dose activity, negative = inhibition, usual class: inhibitors; actives 0.12% (n = 410,000); TbPYK enzyme, Kinase-Glo Plus ATP luminescence, 45 min; pyruvate kinase (Trypanosoma brucei), Q57TT1; further: potency means the concentration at half of the fitted maximal effect; nearly all actives have a fitted effect of over 50% in size
#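 TbPYK + substrate in 50 mM TEA pH 7.2, 100 mM KCl, 10 mM MgCl2, 0.05% BSA, 0.01% Tween-20; cpd pinned; ADP 130 uM final; 45 min RT; Kinase-Glo Plus 10 min; luminescence endpoint.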
# Giardia FBPA inh: qHTS Assay for Inhibitors of Fructose-1,6-bisphosphate Aldolase from Giardia Lamblia; A8B2U2; purified Giardia FBPA; Potency, µM (series often up to 59.6 µM), inactives show at the top dose activity, negative = inhibition, usual class: inhibitors; actives 0.71% (n = 290,000); AID 2451, 2010; further: potency means the concentration at half of the fitted maximal effect; nearly all actives have a fitted effect of over 55% in size
# Target sequence (A8B2U2 whole entry, looked up): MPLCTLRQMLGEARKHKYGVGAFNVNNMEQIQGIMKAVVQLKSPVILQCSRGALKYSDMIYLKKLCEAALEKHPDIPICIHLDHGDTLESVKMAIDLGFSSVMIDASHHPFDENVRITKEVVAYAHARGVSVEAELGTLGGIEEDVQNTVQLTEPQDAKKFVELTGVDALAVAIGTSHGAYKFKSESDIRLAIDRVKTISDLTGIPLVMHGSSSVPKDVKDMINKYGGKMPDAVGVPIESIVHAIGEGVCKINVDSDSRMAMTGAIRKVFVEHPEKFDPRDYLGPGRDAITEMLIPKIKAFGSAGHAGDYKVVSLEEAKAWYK
#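 40 nM FBPA preincubated 10 min at RT with compound (up to 57.5 uM final), then substrate plus GAPDH/TPI/NAD/arsenate coupling and diaphorase/resazurin added. Fluorescence read after 20 min at RT, 525/598 nm.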
# Starred values were filed as active, the others as inactive; ? = inconclusive; · = no result given; ! = a repeat was not active. Unless noted, the call rests on the fitted dose curve; in most records, active means well fitted curve in the direction sought with a large enough effect; inconclusive means small, poorly fitted or top-dose-only effect, or another doubt; inactive means no such curve, though single readings can be large; an effect the other way counts as inactive or inconclusive. On the % scale 0 is the no-effect control and ±100 the full control effect.
SMILES,RE007 growth inh,FMDV inh,Sm TGR inh,HCMV inh,Tb PYK inh,Giardia FBPA inh
CC1(C(=O)NC2CCCCC2)Cc2ccccc2C(=O)N1Cc1ccccc1Cl (stereo unspecified),·,-12.0%,-7.3%,-15.6,-5.4%,·
CCOC(=O)c1ccccc1NC(=O)CSc1cc(C)[nH]c(=O)n1,·,-5.7%,0.4%,3.8,-10.8%,·
O=S(=O)(NCc1cccnc1)c1ccc(Br)c2ccccc12,10.2%,29.3%,-4.6%,-62.8*,-3.1%,2.6%
CC1(C)OC(=O)C(=NNc2ccccc2[N+](=O)[O-])C(=O)O1,35.5µM*,2.8%,-25.3%,-6.9,-1.3%,-7.7%
Cc1ccc(-c2nc3ccccc3n2C)o1,39.8µM*,-3.9%,15.8µM*,59.2,?,-5.1%
Cc1cc(C)c(NC(=O)C2CC(=O)N(C3CCCC3)C2)c(C)c1 (stereo unspecified),-0.6%,-1.6%,·,-72.4*,7.0%,·
CN(C)CCC=C1c2ccccc2C=Cc2ccccc21,-10.8%,-26.1%,25.1µM*,14.2,2.4%,-1.5%
Cc1cc2c(cc1S(=O)(=O)CCC(=O)N1CCC(C)CC1)OCC(=O)N2,·,-16.6%,6.0%,-7.4,4.8%,·
O=C(NCCN1CCOCC1)c1ccccc1N1C(=O)[C@@H]2Cc3c([nH]c4ccccc34)C(c3ccc(F)cc3)N2C1=O (stereo partly specified),-13.8%,-19.0%,-23.0%,-74.7*,2.0%,?
C=C1C(=O)[C@]23C[C@H]1CCC2[C@@]1(C)C(C[C@@H]3O)[C@](C)(C(=O)O)C[C@H](O)[C@@H]1O (stereo partly specified),15.9%,-11.1%,·,-14.1,-0.8%,·
COC(=O)c1ccccc1NC(=O)CS(=O)(=O)Cc1nc(-c2ccc(C)cc2)oc1C,-6.2%,-25.3%,25.1µM*,-4.2,1.8%,3.5%
CN(Cc1ccccc1)c1nnc(NC(=O)Nc2cccc(Br)c2)s1,·,?,-9.0%,-27.8,-1.2%,·
CNc1ccccc1C(=O)OC(C)C(=O)Nc1ccc(Cl)cn1 (stereo unspecified),-13.9%,-7.4%,5.1%,-98.2*,0.6%,-2.0%
O=C(OCC(=O)N1CCN(c2ccccc2)CC1)c1ccccn1,9.5%,0.0%,-9.9%,13.5,-1.8%,2.9%
O=C(Nc1cccnc1)c1ccc(COc2ccccc2Br)cc1,-18.0%,-29.6%,-1.0%,-25.4,-8.1%,0.3%
O=C(CN1C(=O)C2(SCC(=O)N2c2ccccc2)c2ccccc21)Nc1ccccc1C(F)(F)F (stereo unspecified),·,-14.9%,0.1%,8.9,-3.3%,·
Cc1nc(-c2cccc(F)c2)sc1CCNC(=O)Cc1ccc(F)cc1,·,-9.1%,-6.5%,6.2,0.7%,·
COc1cc(C(=O)OCC(C)=O)cc(NC(=O)c2ccco2)c1OC,8.1%,-29.7%,1.6%,-68.6*,-0.9%,1.4%
COc1ccc(N(C(=O)CCl)C(C(=O)NCCc2ccccc2)c2cccs2)cc1Cl (stereo unspecified),-23.7%,20µM*,10µM*,-102.8*,-7.6%,-10.3%
O=S1(=O)CCOC[C@H](Cc2ccccc2)N1Cc1ccc(F)cc1,-7.3%,-15.3%,·,-66.8*,5.6%,·
O=C(Nc1ccc(F)cc1)C1CC(=O)n2cnnc2N1 (stereo unspecified),-6.0%,10.7%,2.4%,-30.7,2.5%,2.3%
COC(=O)C1=CN(CC2CCCO2)C=C(C(=O)OC)C1c1ccccc1C(F)(F)F (stereo unspecified),16.1%,-21.4%,-21.8%,-20.9,0.3%,0.6%
O=c1c2ccccc2c(/C=N/c2ncn[nH]2)c(O)n1Cc1ccccc1,9.5%,-4.0%,8.5%,-82.4*!,0.9%,3.6%
CCCCCCn1c(NCC)nc2c1c(=O)n(C)c(=O)n2C,-9.4%,?,0.8%,-88.5*,-6.9%,-9.7%
COCc1c(C(=O)N2CCCC(C)C2)cnn1-c1nccc(-c2cc(C)sc2C)n1 (stereo unspecified),·,25.9%,·,·,·,·
COc1ccc(-c2onc(C)c2C)cc1S(=O)(=O)NCc1ccc(C)o1,·,38.9%,-16.6%,-71.2*,-8.7%,·
CCN1CCN(C(c2ccc(F)cc2)c2sc3nc(-c4ccco4)nn3c2O)CC1 (stereo unspecified),·,-4.4%,5.2%,7.9,-7.0%,·
